Holding throughout (test): NCI-60 one-dose screen, 48 h (100 = growth as untreated, 0 = no growth, -100 = all killed)
Common to all, as to settings: 10 µM unless noted

Test [1] has as its system T-47D breast.
For test [2], the system named is BT-549 breast.
The test system of test [3] is MDA-MB-435 melanoma.
In test [4] the test system is SW-620 colon.
Test [5] relates to MCF7 breast.
Test [6] relates to HCT-116 colon.
Test [7] has as its system KM12 colon.
Test [8] has as its system MDA-MB-468 breast.
Test [9] concerns HCC-2998 colon.

Structures are written as SMILES. The panel holds about 83,000 compounds, 20% with a hit somewhere; the sample as a whole holds those more often.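 Plates (96-well) were seeded with cells, treated with compound at one concentration, and incubated for 48 hours before percent growth was determined.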 Unmarked numbers belong to inactive results. Calls of active or inactive are those of the source. The calls were made as follows: active = growth percent below 10; inactive = the rest.

In the case of `Cn1cc(-c2cc(N)n3nc(-c4c[nH]c5ccc(F)cc45)cc3n2)c2cccnc21`, the growth was -59.7% (active) in test [1]; -73.6% (active) in [2]; -76.6% (active) in test [3]; -66.4% (active) in [4]; -53.8% (active) in test [5]; -91.4% (active) in test [6]. Further, the growth is -66% (active) in test [7] and -92.9% (active) in [8].

Regarding `COc1cc(CNC(=O)C[C@H](C)CCC=C(C)C)ccc1OCc1cn(-c2ccccc2Cl)nn1`, the growth was 9.14% (active) in test [1]; 28.2% in [2]; 66.5% in [3]; 80.2% in [4]; 40.6% in test [5]; 49.7% in test [6]. For the same molecule, the growth in test [7] is 63%; in test [8], 28.5%.

As to `COc1cc(C=O)ccc1OC(=O)c1cc(-c2ccc(C)cc2)n(-c2ccc(S(C)(=O)=O)cc2)n1`, the growth in test [1] is 105%; in test [2], 126%; in test [3], 104%; in test [4] it was 124%; in [5] it was 88.4%; in [9], 118%. Moreover, the growth in [7] was 104%; in test [8] it was 124%.

Take `CN(C(=O)CN1C(=O)/C(=C/c2ccco2)SC1=S)C1CCS(=O)(=O)C1` (centres undefined): the growth in test [1] was 75.7%; in [2], 91.3%; in [3], 97%; in test [4], 99.9%; in [5], 91.1%; in test [9] it was 104%. The figures for the growth in [7] and in [8] were 107% and 72%, respectively.

As to `CC1=C(C(=O)Nc2ccccc2)C(c2ccc3ccccc3c2)n2c(nc3ccccc32)N1` (centres undefined), the growth in test [1] is 91.8%; in test [2], 92.9%; in [3], 53.9%; in test [4] it was 9.24% (active); in test [5], 9.9% (active); in test [6], -36.4% (active). Also, the growth was 69.4% in test [7] and 17.9% in test [8].

Regarding `CN(C)c1nc(NCCNS(=O)(=O)c2ccc(C(=O)/C=C/c3ccccc3)cc2)nc(N2CCOCC2)n1`, the growth is 73.1% in [1]; 94.3% in test [2]; 83.3% in [3]; -11.3% (active) in test [4]; -4.51% (active) in test [5]; 89.4% in [9]. Moreover, in test [7], the growth is -11.1% (active).

`O=C(Nc1ccc(Cl)c(C(F)(F)F)c1)N1CCN(c2cc(-c3cn(-c4ccccc4)nc3-c3cccc(O)c3)ccn2)CC1`: the growth in test [1] was -1.78% (active); in [2] it was -39.4% (active); in test [3], -65.4% (active); in [4], 16.6%; in test [5], -22.2% (active); in test [6] it was 4.83% (active). Also, the growth in test [7] was -8.11% (active); in [8], -34.8% (active).

As for `CCc1ccc(SC2c3cc(OC)ccc3Oc3nc(N)c(C#N)c(N)c32)cc1` (centres undefined), the growth in test [1] was -52% (active); in test [2], -67.8% (active); in test [3], -22.1% (active); in [4], -42.9% (active); in test [5], -45.4% (active); in test [9], -48.3% (active). For the same molecule, the growth in test [7] was -17.7% (active); in test [8] it was -78.8% (active).

Consider `COc1ccc2c(c1)C(Sc1ccc(Cl)cc1)c1c(nc(N)c(C#N)c1N)O2` (centres undefined), for which the growth in [1] is 55%; in test [2], 12.4%; in [3], 75.8%; in test [4], 58.1%; in test [5], 26.7%; in [9], 94.2%. In addition, the results for the growth in [7] and in [8] were 47% and 77.9%, respectively.

For `O=C(O)CC1S/C(=N/N=C/c2nc3ccccc3s2)NC1=O` (centres undefined), the growth in [1] was 85.4%; in [2], 98.2%; in test [3], 102%; in [4], 104%; in test [5], 60.9%; in test [6], 71.1%. The growth in test [7] is 90.6%; in test [8], 104%.

Regarding `O=C(CSc1nc2sc3c(c2c(=O)n1-c1ccc(Cl)cc1)CCCC3)NNC(=O)c1ccc(F)cc1`, the growth in test [1] was 74%; in test [2], 67.3%; in test [3], 98.2%; in test [4], 91%; in test [5], 61.9%; in test [6], 78.3%. Also, the growth in test [7] was 101%; in [8], 95%.

On to `Cc1cc(C(NC(=O)CCCCCNc2cccc3c2C(=O)N(C2CCC(=O)CC2=O)C3=O)c2cccc(N(C)C)c2)c(O)c2ncccc12` (centres undefined), for which the growth was 4.11% (active) in test [1]; -8.92% (active) in [2]; 36.1% in [3]; 23.7% in test [4]; 10.9% in [5]; 13.8% in test [6]. Moreover, the growth was 15.3% in [7] and -24.4% (active) in [8].

As for `Cc1ccc(C(C(=O)NC2CCCCC2)N(Cc2ccccc2Cl)C(=O)c2ccc(CN3CCOCC3)o2)o1` (centres undefined), the growth in test [1] was 99.9%; in test [2] it was 152%; in test [3], 102%; in test [4] it was 105%; in [5], 95.3%; in [9] it was 94.7%. Besides, the growth in [7] is 99.4%; in test [8], 84.7%.

Turning to `CN(C)CCCNC(=S)Nc1ccc(/C=C/c2ccc(Cl)cc2)cc1`, the growth in [1] was -48.7% (active); in test [2], -69.2% (active); in test [3], -90.6% (active); in [4], -41.7% (active); in test [5], -46.2% (active); in [9] it was -84.2% (active). The growth in test [7] was -36.8% (active); in test [8] it was -88.7% (active).

On to `COc1ccccc1NC(=O)N/N=C/c1c[nH]c2ccccc12`, for which the growth in test [1] was 36.2%; in test [2], 15.5%; in test [3], -22.8% (active); in test [4], 35.9%; in test [5], 6.55% (active); in test [9], 6.44% (active). Besides, the growth in [7] is 3.61% (active); in [8], -6.01% (active).

The values are drawn from PubChem BioAssay (NCI).
